Reference: PubChem BioAssay
Activity calls are given as the source filed them. Unless noted, how the calls were made is not given here.

Assays:
[1] = resazurin metabolic signal in HepG2 cells – cell-based, resazurin fluorescence, 24 h, PK04 Diversity Set, profiling panel (AID 1172); settings: HepG2 viability, higher = more signal
[2] = budding yeast growth changes without added modifier – OD600, strain BY4716, 24 h, basal condition, primary screen (AID 1173); settings: S. cerevisiae BY4716 growth, OD600, 24 h; higher = more signal, called active from +8 up or from −8 down
[3] = viability profiling in MM1S myeloma cells – cell-based, resazurin fluorescence, basal, 24 h, PK04 Diversity Set, profiling panel (AID 1174); settings: higher = more signal, called active from +8 up or from −8 down;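 further: MM1S multiple myeloma cell line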
[4] = target: Dihydroorotate dehydrogenase (quinone), mitochondrial (Plasmodium falciparum (isolate 3D7)) (UniProt Q08210); test: inhibition of P. falciparum DHODH – biochemical, C-terminal His tag, absorbance 600 nm, primary screen (AID 1175); settings: PfDHODH enzyme, DCIP absorbance 600 nm; higher = more signal, called active from +8 up or from −8 down;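 further: recombinant parasite enzyme with a five histidine tag at its C terminus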
[5] = inhibition of PAO1 biofilm formation – strain PAO1, LB-PBS medium, absorbance 600 nm, primary screen (AID 1176); settings: P. aeruginosa PAO1 growth/biofilm, A600, 12 h; higher = more signal
[6] = growth modulation of vineyard yeast isolate – strain RM11-1a, OD600, basal, 24 h, primary screen (AID 1177);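 further: cultures grown under basal conditions with no added stressor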; settings: S. cerevisiae RM11-1a growth, OD600, 24 h; higher = more signal, called active from +8 up or from −8 down
[7] = growth of efflux-deficient E. coli DRC39 – strain DRC39, OD650, 24 h, E. coli filamentation inducers, primary screen (AID 1178);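 further: growth measured as culture turbidity by optical density at 650 nm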; settings: E. coli DRC39 acrAB, higher = more signal, called active from +8 up or from −8 down
[8] = growth of efflux-deficient E. coli DRC39 – strain DRC39, OD650, 48 h, E. coli filamentation inducers, primary screen (AID 1179);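 further: screen aims at cell division blockers that make cells filament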; settings: E. coli DRC39 delta-acrAB growth, higher = more signal, called active from +8 up or from −8 down
[9] = viability profiling in RPMI8226 myeloma cells – cell-based, resazurin fluorescence, basal, 24 h, PK04 Diversity Set, profiling panel (AID 1180); settings: higher = more signal;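 further: RPMI8826 multiple myeloma cell line at 5000 cells per well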
[10] = target: E3 ubiquitin-protein ligase XIAP (Homo sapiens) (UniProt P98170); test: small molecules binding XIAP protein – biophysical, small-molecule microarray, fluorescence 635 nm, primary screen (AID 1181); settings: higher = more signal;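 further: score merges 667 nm emission and signal to noise over triplicate slides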
[11] = test system: XIP peptide (Xip251-270) binding; test: XIP fragment 251-270 binding compounds – biochemical, small-molecule microarray, fluorescence 635/667 nm, 0.1 µg/mL protein, primary screen (AID 1182); settings: fluorescent protein binding, 635 nm, higher = more signal, called active from +8 up or from −8 down
XIP peptide (Xip251-270) = test: compounds binding XIP fragment 251-270 – biochemical, small-molecule microarray, fluorescence 635/667 nm, 0.5 µg/mL protein, primary screen (AID 1183); settings: fluorescence 635 nm, higher = more signal
[12] = blood-stage malaria parasite viability loss – strain 3D7, DAPI fluorescence, 100 nL, primary screen (AID 1184);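 further: parasites grown inside human red blood cells in medium with human serum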; settings: P. falciparum 3D7 growth, 3 d, higher = more signal
[13] = target: Homeobox protein Hox-A13 (Mus musculus) (UniProt Q62424); test: disruptors of Hoxa13 oligonucleotide interaction – biochemical, fluorescence polarization, labeled oligonucleotide, primary screen (AID 1185); settings: Hoxa13:DNA binding, 15 min, higher = more signal, called active from +8 up or from −8 down
[14] = blockers of DNA damage checkpoint Chk1 activation – imaging, HeLa, hydroxyurea, phospho-Chk1 antibody, percent positive cells, primary screen (AID 1186); settings: hydroxyurea-induced phospho-Chk1 immunofluorescence imaging, higher = more signal
[15] = blockers of DNA damage checkpoint Chk1 activation – imaging, HeLa, hydroxyurea, phospho-Chk1 nuclear intensity, primary screen (AID 1187); settings: hydroxyurea-induced phospho-Chk1 immunofluorescence imaging, higher = more signal

Sequence of Dihydroorotate dehydrogenase (quinone), mitochondrial (Plasmodium falciparum (isolate 3D7)) (Q08210 whole entry, looked up): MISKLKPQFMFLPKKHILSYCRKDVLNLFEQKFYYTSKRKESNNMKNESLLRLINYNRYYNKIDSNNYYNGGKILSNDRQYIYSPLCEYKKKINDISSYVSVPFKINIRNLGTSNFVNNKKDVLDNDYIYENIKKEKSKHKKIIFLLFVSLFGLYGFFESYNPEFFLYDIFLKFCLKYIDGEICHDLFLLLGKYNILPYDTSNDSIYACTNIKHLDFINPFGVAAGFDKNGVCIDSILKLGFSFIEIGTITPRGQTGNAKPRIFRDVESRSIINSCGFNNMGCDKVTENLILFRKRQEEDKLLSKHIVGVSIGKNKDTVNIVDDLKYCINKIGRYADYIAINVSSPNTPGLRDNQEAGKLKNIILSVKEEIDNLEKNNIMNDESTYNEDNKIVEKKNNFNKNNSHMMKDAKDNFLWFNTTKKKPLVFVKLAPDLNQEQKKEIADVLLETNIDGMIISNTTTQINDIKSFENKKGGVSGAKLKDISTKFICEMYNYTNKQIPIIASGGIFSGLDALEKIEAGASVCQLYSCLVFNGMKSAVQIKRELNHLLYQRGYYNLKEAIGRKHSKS
Sequence of E3 ubiquitin-protein ligase XIAP (Homo sapiens) (P98170 whole entry, looked up, the tested form may be a part): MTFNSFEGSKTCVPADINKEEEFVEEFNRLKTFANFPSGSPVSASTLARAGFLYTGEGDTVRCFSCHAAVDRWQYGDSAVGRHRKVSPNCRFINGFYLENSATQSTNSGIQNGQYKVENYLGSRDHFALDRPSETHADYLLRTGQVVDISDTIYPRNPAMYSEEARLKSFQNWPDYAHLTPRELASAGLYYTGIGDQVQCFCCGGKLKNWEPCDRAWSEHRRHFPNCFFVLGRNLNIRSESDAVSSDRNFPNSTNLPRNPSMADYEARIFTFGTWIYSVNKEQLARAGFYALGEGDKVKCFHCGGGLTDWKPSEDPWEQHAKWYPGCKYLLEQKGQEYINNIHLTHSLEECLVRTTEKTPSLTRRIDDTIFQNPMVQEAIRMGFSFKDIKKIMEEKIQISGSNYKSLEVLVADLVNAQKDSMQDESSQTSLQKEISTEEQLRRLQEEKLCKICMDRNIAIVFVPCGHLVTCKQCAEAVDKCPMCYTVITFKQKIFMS
Sequence of Homeobox protein Hox-A13 (Mus musculus) (Q62424 whole entry, looked up): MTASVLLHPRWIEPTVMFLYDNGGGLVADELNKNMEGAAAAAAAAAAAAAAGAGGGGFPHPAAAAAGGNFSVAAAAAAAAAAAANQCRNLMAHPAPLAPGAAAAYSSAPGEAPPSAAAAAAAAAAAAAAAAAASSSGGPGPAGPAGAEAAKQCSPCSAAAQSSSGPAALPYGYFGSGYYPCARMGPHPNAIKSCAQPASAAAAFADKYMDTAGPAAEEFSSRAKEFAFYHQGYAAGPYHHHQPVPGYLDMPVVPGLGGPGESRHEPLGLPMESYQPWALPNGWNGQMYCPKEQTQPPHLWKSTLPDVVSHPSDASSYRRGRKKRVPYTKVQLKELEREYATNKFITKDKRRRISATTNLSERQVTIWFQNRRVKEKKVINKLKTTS

**Q.** For `COc1ccccc1CN1C(=O)c2ccccc2[C@@H](C(=O)NCCCN(C)C)[C@@H]1c1ccc(CO)cc1`, which z-score [1] is on record?
**A.** 0.619

**Q.** And the z-score [2]?
**A.** -1.37 (inactive)

**Q.** What about the z-score [3] of the same molecule?
**A.** 1.22 (inactive)

**Q.** And the composite z-score [4]?
**A.** 0.0824 (inactive)

**Q.** What about the z-score [5] of the same molecule?
**A.** 0.292 (inactive)

**Q.** What about the z-score [6] of the same molecule?
**A.** -0.942 (inactive)

**Q.** And the z-score [7]?
**A.** 0.65 (inactive)

**Q.** And the z-score [8]?
**A.** 1.37 (inactive)

**Q.** What about the z-score [9] of the same molecule?
**A.** 1.09

**Q.** And the composite z-score [10]?
**A.** -0.0426

**Q.** And the composite z-score [11]?
**A.** -0.0888 (inactive)

**Q.** And the composite z-score (XIP peptide (Xip251-270))?
**A.** 0.66

**Q.** What about the z-score [12] of the same molecule?
**A.** -2.34

**Q.** And the z-score [13]?
**A.** 3.27 (inactive)

**Q.** And the z-score [14]?
**A.** -0.343 (inactive)

**Q.** What about the z-score [15] of the same molecule?
**A.** -0.136 (inactive)

**Q.** What does the source list for `CN(C)C(=O)[C@@]1(CCS(=O)(=O)c2ccccc2)N=C(c2ccc(OCCCO)cc2)O[C@H]1c1ccccc1N=[N+]=[N-]`?
**A.** z-score [1]: -0.679; z-score [2]: 0.135 (inactive); z-score [3]: -0.517 (inactive); composite z-score [4]: -0.926 (inactive); z-score [5]: -0.0558 (inactive); z-score [6]: -0.241 (inactive); z-score [7]: -0.068 (inactive); z-score [8]: 0.0077 (inactive); z-score [9]: -1.68; composite z-score [10]: -0.0676; composite z-score [11]: 0.266 (inactive); composite z-score (XIP peptide (Xip251-270)): 0.723; z-score [12]: -2.56; z-score [13]: -5.61 (inactive); z-score [14]: -0.268 (inactive); z-score [15]: -0.701 (inactive)

**Q.** Which z-score [1] does the source give for `CCCCC(=C=CC[C@@H](O)c1cccc(OCCO)c1)CCO` here?
**A.** 0.695

**Q.** And the z-score [2]?
**A.** -1.26 (inactive)

**Q.** And the z-score [3]?
**A.** -0.0452 (inactive)

**Q.** What about the composite z-score [4] of the same molecule?
**A.** -0.376 (inactive)

**Q.** What about the z-score [5] of the same molecule?
**A.** 0.424 (inactive)

**Q.** And the z-score [6]?
**A.** 0.549 (inactive)

**Q.** What about the z-score [7] of the same molecule?
**A.** 1.14 (inactive)

**Q.** What about the z-score [8] of the same molecule?
**A.** 0.839 (inactive)

**Q.** And the z-score [9]?
**A.** 1.37

**Q.** What about the composite z-score [10] of the same molecule?
**A.** -0.0853

**Q.** What about the composite z-score [11] of the same molecule?
**A.** -0.0509 (inactive)

**Q.** What about the composite z-score (XIP peptide (Xip251-270)) of the same molecule?
**A.** 0.106

**Q.** And the z-score [12]?
**A.** -0.0161

**Q.** What about the z-score [13] of the same molecule?
**A.** -2.25 (inactive)

**Q.** What about the z-score [14] of the same molecule?
**A.** -0.875 (inactive)

**Q.** What about the z-score [15] of the same molecule?
**A.** -0.341 (inactive)

**Q.** What does the source list for `C[C@]1(C(=O)NCC(F)(F)F)c2ccccc2C(=O)N(Cc2ccc(OC(F)(F)F)cc2)[C@H]1c1ccc(CO)cc1`?
**A.** z-score [1]: 0.2; z-score [2]: -0.139 (inactive); z-score [3]: -0.296 (inactive); composite z-score [4]: 0.182 (inactive); z-score [5]: 1.48 (inactive); z-score [6]: -0.353 (inactive); z-score [7]: -0.414 (inactive); z-score [8]: -1 (inactive); z-score [9]: 0.14; composite z-score [10]: 0.212; composite z-score [11]: 0.102 (inactive); composite z-score (XIP peptide (Xip251-270)): 0.564; z-score [12]: -0.231; z-score [13]: -3.96 (inactive); z-score [14]: 0.01 (inactive); z-score [15]: -0.125 (inactive)

**Q.** Which results are given for `C=CC[C@]1(C(=O)N(C)C)COC(c2ccc(OCCCO)cc2)=N1`?
**A.** z-score [1]: 0.0446; z-score [2]: -2.54 (inactive); z-score [3]: 0.41 (inactive); composite z-score [4]: -0.261 (inactive); z-score [5]: 1.21 (inactive); z-score [6]: 0.919 (inactive); z-score [7]: 0.386 (inactive); z-score [8]: -2.8 (inactive); z-score [9]: 0.764; composite z-score [10]: 0.202; composite z-score [11]: 0.113 (inactive); composite z-score (XIP peptide (Xip251-270)): 0.907; z-score [12]: -1.7; z-score [13]: -2.35 (inactive); z-score [14]: -0.491 (inactive); z-score [15]: -0.146 (inactive)

**Q.** What does the source list for `CC(C)C[C@H]1NC(=O)[C@H](Cc2ccccc2)NC(=O)[C@@]23C(=O)N[C@@H](Cc4ccccc4)C2[C@H](C)[C@@]2(C)O[C@H]2C3/C=C/C/C=C\CNC1=O` (some centres undefined)?
**A.** z-score [1]: -0.59; z-score [2]: -0.396 (inactive); z-score [3]: -0.263 (inactive); composite z-score [4]: -0.228 (inactive); z-score [5]: 0.519 (inactive); z-score [6]: -0.711 (inactive); z-score [7]: -0.437 (inactive); z-score [8]: -0.231 (inactive); z-score [9]: -0.0041; composite z-score [10]: -0.17; composite z-score [11]: 0.252 (inactive); composite z-score (XIP peptide (Xip251-270)): 0.718; z-score [12]: -0.799; z-score [13]: -7.8 (inactive); z-score [14]: -0.157 (inactive); z-score [15]: 0.005 (inactive)

**Q.** Which results are given for `COCCOC(=O)N1C(=O)[C@@]2(c3cc(C#CC4=CCCCC4)ccc31)[C@H](C(=O)N1CCc3cc(OC)c(OC)cc3C1)[C@H]1C(=O)O[C@H](c3ccccc3)[C@H](c3ccccc3)N1[C@@H]2c1ccc(O)cc1`?
**A.** z-score [1]: -0.03; z-score [2]: 0.935 (inactive); z-score [3]: -0.0713 (inactive); composite z-score [4]: 0.0434 (inactive); z-score [5]: 0.802 (inactive); z-score [6]: 2.23 (inactive); z-score [7]: -0.724 (inactive); z-score [8]: -0.169 (inactive); z-score [9]: 0.485; composite z-score [10]: 0.072; composite z-score [11]: 1.49 (inactive); composite z-score (XIP peptide (Xip251-270)): 0.795; z-score [12]: -1.8; z-score [13]: 0.129 (inactive); z-score [14]: -0.0825 (inactive); z-score [15]: 0.246 (inactive)

**Q.** With `COCCOC(=O)N1C(=O)[C@@]2(c3cc(C#Cc4ccc(OC)cc4)ccc31)[C@H](c1ccc(OCCO)cc1)N1[C@H](c3ccccc3)[C@H](c3ccccc3)OC(=O)[C@H]1[C@@H]2C(=O)N1CCCCCCC1` as the molecule, how does the z-score [1] read?
**A.** -0.266

**Q.** And the z-score [2]?
**A.** 0.376 (inactive)

**Q.** And the z-score [3]?
**A.** 0.699 (inactive)

**Q.** What about the composite z-score [4] of the same molecule?
**A.** -1.31 (inactive)

**Q.** And the z-score [5]?
**A.** 2.17 (inactive)

**Q.** And the z-score [6]?
**A.** 0.277 (inactive)

**Q.** And the z-score [7]?
**A.** 0.0117 (inactive)

**Q.** What about the z-score [8] of the same molecule?
**A.** 1.19 (inactive)

**Q.** What about the z-score [9] of the same molecule?
**A.** 0.746

**Q.** What about the composite z-score [10] of the same molecule?
**A.** 0.0162

**Q.** And the composite z-score [11]?
**A.** 0.92 (inactive)

**Q.** What about the composite z-score (XIP peptide (Xip251-270)) of the same molecule?
**A.** 0.768

**Q.** What about the z-score [12] of the same molecule?
**A.** -2.09

**Q.** And the z-score [13]?
**A.** -15.8 (active)

**Q.** What about the z-score [14] of the same molecule?
**A.** -0.318 (inactive)

**Q.** And the z-score [15]?
**A.** -0.217 (inactive)

**Q.** With `Cc1ccc(S[C@]2(C(=O)NCCCN(C)C)CC(=O)N(Cc3ccccc3Cl)[C@@H]2c2ccc(CO)cc2I)cc1` as the molecule, how does the z-score [1] read?
**A.** -0.0565

**Q.** What about the z-score [2] of the same molecule?
**A.** -2.11 (inactive)

**Q.** What about the z-score [3] of the same molecule?
**A.** -2.51 (inactive)

**Q.** And the composite z-score [4]?
**A.** 0.648 (inactive)

**Q.** And the z-score [5]?
**A.** -0.833 (inactive)

**Q.** What about the z-score [6] of the same molecule?
**A.** 0.995 (inactive)

**Q.** And the z-score [7]?
**A.** 0.165 (inactive)

**Q.** What about the z-score [8] of the same molecule?
**A.** -0.352 (inactive)

**Q.** And the z-score [9]?
**A.** -1.5

**Q.** What about the composite z-score [10] of the same molecule?
**A.** -0.133

**Q.** And the composite z-score [11]?
**A.** 0.0919 (inactive)

**Q.** What about the composite z-score (XIP peptide (Xip251-270)) of the same molecule?
**A.** 0.856

**Q.** What about the z-score [12] of the same molecule?
**A.** -0.344

**Q.** What about the z-score [13] of the same molecule?
**A.** -1.48 (inactive)

**Q.** What about the z-score [14] of the same molecule?
**A.** -0.0214 (inactive)

**Q.** And the z-score [15]?
**A.** 0.0301 (inactive)
